Laboratory results as given in the supplement of paper PMC6897291.
Counter-ions that a name gives are not always drawn.

Key:
[1] = test system: U-2932; assay: growth inhibition by drug alone (1 - RLU/untreated control) (fraction); higher = stronger inhibition; settings: 177Lu-lilotomab satetraxetan 0 ug/ml
Procedure, shortened: (§1)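 RIVA or U-2932 cells were left untreated or pretreated for 18 h with a radiolabelled anti-CD37 antibody conjugate (~600 MBq/mg) at 0.5 µg/ml for RIVA or 1 µg/ml for U-2932. The cells were then washed and seeded at 3,000 cells/well on plates pre-printed with the Selleck Cambridge Cancer Compound library, dosed at 10/100 nM for RIVA and 10/1,000 nM for U-2932. From day 3, RealTime-Glo luminescence was read daily after 1 h at 37°C. Growth inhibition was taken as one minus RLU over the mean of the untreated no-drug wells, of which there were 48 per plate.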

[2] = test system: RIVA; assay: as above; settings: 177Lu-lilotomab satetraxetan 0 ug/ml
Procedure, shortened: as §1

[3] = test system: U-2932; assay: growth inhibition by drug plus 177Lu-lilotomab satetraxetan (1 - RLU/untreated control) (fraction); higher = stronger inhibition; settings: 177Lu-lilotomab satetraxetan 1 ug/ml
Procedure, shortened: as §1

[4] = test system: RIVA; assay: as above; settings: 177Lu-lilotomab satetraxetan 0.5 ug/ml
Procedure, shortened: as §1

Compound | growth inhibition by drug alone ([1]; 10 nM, time (day): 3) | growth inhibition by drug alone ([1]; 10 nM, time (day): 4) | growth inhibition by drug alone ([1]; 10 nM, time (day): 5) | growth inhibition by drug alone ([1]; 10 nM, time (day): 6) | growth inhibition by drug alone ([1]; 1000 nM, time (day): 3) | growth inhibition by drug alone ([1]; 1000 nM, time (day): 4) | growth inhibition by drug alone ([1]; 1000 nM, time (day): 5) | growth inhibition by drug alone ([1]; 1000 nM, time (day): 6) | growth inhibition by drug alone ([2]; 10 nM, time (day): 3) | growth inhibition by drug alone ([2]; 10 nM, time (day): 4) | growth inhibition by drug alone ([2]; 10 nM, time (day): 5) | growth inhibition by drug alone ([2]; 10 nM, time (day): 6) | growth inhibition by drug alone ([2]; 100 nM, time (day): 3) | growth inhibition by drug alone ([2]; 100 nM, time (day): 4) | growth inhibition by drug alone ([2]; 100 nM, time (day): 5) | growth inhibition by drug alone ([2]; 100 nM, time (day): 6) | growth inhibition by drug plus 177Lu-lilotomab satetraxetan ([3]; 10 nM, time (day): 3) | growth inhibition by drug plus 177Lu-lilotomab satetraxetan ([3]; 10 nM, time (day): 4) | growth inhibition by drug plus 177Lu-lilotomab satetraxetan ([3]; 10 nM, time (day): 5) | growth inhibition by drug plus 177Lu-lilotomab satetraxetan ([3]; 10 nM, time (day): 6) | growth inhibition by drug plus 177Lu-lilotomab satetraxetan ([3]; 1000 nM, time (day): 3) | growth inhibition by drug plus 177Lu-lilotomab satetraxetan ([3]; 1000 nM, time (day): 4) | growth inhibition by drug plus 177Lu-lilotomab satetraxetan ([3]; 1000 nM, time (day): 5) | growth inhibition by drug plus 177Lu-lilotomab satetraxetan ([3]; 1000 nM, time (day): 6) | growth inhibition by drug plus 177Lu-lilotomab satetraxetan ([4]; 10 nM, time (day): 3) | growth inhibition by drug plus 177Lu-lilotomab satetraxetan ([4]; 10 nM, time (day): 4) | growth inhibition by drug plus 177Lu-lilotomab satetraxetan ([4]; 10 nM, time (day): 5) | growth inhibition by drug plus 177Lu-lilotomab satetraxetan ([4]; 10 nM, time (day): 6) | growth inhibition by drug plus 177Lu-lilotomab satetraxetan ([4]; 100 nM, time (day): 3) | growth inhibition by drug plus 177Lu-lilotomab satetraxetan ([4]; 100 nM, time (day): 4) | growth inhibition by drug plus 177Lu-lilotomab satetraxetan ([4]; 100 nM, time (day): 5) | growth inhibition by drug plus 177Lu-lilotomab satetraxetan ([4]; 100 nM, time (day): 6)
N#Cc1c(O)c2c(-c3ccc(-c4ccccc4O)cc3)csc2[nH]c1=O | 0.111 | 0.0478 | -0.0374 | -0.062 | 0.0299 | -0.017 | -0.0537 | 0.0109 | 0.017 | -0.0012 | -0.079 | -0.317 | -0.44 | -0.357 | -0.367 | -0.39 | 0.00586 | 0.0777 | 0.105 | 0.108 | 0.0618 | 0.0835 | 0.123 | 0.191 | 0.57 | 0.613 | 0.615 | 0.612 | 0.402 | 0.488 | 0.487 | 0.49
COc1ccc(-c2ccc3c(N4CCOCC4)nc(N4C[C@@H](C)O[C@@H](C)C4)nc3n2)cc1CO | 0.119 | 0.133 | 0.0721 | 0.0015 | 0.602 | 0.481 | 0.389 | 0.407 | 0.0903 | 0.0995 | 0.0433 | -0.131 | 0.104 | 0.122 | 0.0472 | -0.0784 | 0.0319 | 0.069 | 0.0942 | 0.161 | 0.496 | 0.409 | 0.361 | 0.434 | 0.514 | 0.598 | 0.603 | 0.621 | 0.475 | 0.552 | 0.55 | 0.529
COc1cc2c(cc1OC)CN(CCc1ccc(NC(=O)c3cccc4c(=O)c5cccc(OC)c5[nH]c34)cc1)CC2 [Elacridar] | -0.00987 | 0.00491 | 0.00725 | 0.0766 | 0.114 | 0.0649 | 0.000978 | -0.0858 | -0.196 | -0.178 | -0.24 | -0.531 | -0.21 | -0.258 | -0.283 | -0.457 | -0.0285 | 0.00551 | 0.0106 | 0.107 | 0.0477 | 0.0502 | 0.0374 | -0.0614 | 0.3 | 0.468 | 0.491 | 0.503 | 0.263 | 0.407 | 0.424 | 0.403
CC[C@H](Nc1ncnc2[nH]cnc12)c1nc2cccc(F)c2c(=O)n1-c1ccccc1 | -0.00827 | -0.000402 | -0.0211 | 0.0544 | 0.567 | 0.374 | 0.289 | 0.263 | -0.102 | -0.203 | -0.182 | -0.255 | 0.424 | 0.204 | 0.175 | 0.0639 | -0.0906 | -0.0707 | -0.0592 | 0.0112 | 0.507 | 0.287 | 0.217 | 0.234 | 0.367 | 0.448 | 0.484 | 0.5 | 0.575 | 0.541 | 0.554 | 0.546
Cn1cnc([N+](=O)[O-])c1Sc1ncnc2[nH]cnc12 [Azathioprine (Azasan, Imuran)] | 0.0201 | -0.00369 | 0.00367 | 0.0444 | 0.0785 | 0.0404 | 0.00445 | 0.131 | -0.0287 | -0.0923 | -0.12 | -0.24 | -0.168 | -0.224 | -0.259 | -0.337 | 0.00188 | 0.0643 | 0.101 | 0.167 | 0.0755 | 0.0766 | 0.124 | 0.326 | 0.505 | 0.533 | 0.565 | 0.573 | 0.444 | 0.518 | 0.521 | 0.529
CNNCc1ccc(C(=O)NC(C)C)cc1 [Procarbazine hydrochloride (Matulane)] | 0.123 | 0.0702 | -0.0853 | -0.113 | 0.0616 | 0.0673 | 0.00725 | -0.144 | 0.0732 | 0.0412 | 0.0155 | -0.0516 | -0.184 | -0.167 | -0.142 | -0.189 | 0.0466 | 0.103 | 0.15 | 0.195 | 0.0453 | 0.108 | 0.126 | 0.177 | 0.542 | 0.584 | 0.596 | 0.607 | 0.494 | 0.553 | 0.563 | 0.554
N#CC1(c2ccc(NC(=O)c3cccnc3NCc3ccncc3)cc2)CCCC1 [Apatinib (YN968D1)] | 0.0813 | 0.0775 | 0.0186 | -0.0775 | -0.000689 | 0.0222 | -0.108 | -0.279 | -0.0437 | 0.0236 | -0.0386 | -0.253 | -0.0842 | -0.0337 | -0.084 | -0.223 | 0.0626 | 0.101 | 0.109 | 0.137 | -0.0473 | 0.0612 | 0.0296 | 0.0686 | 0.491 | 0.579 | 0.593 | 0.615 | 0.497 | 0.559 | 0.555 | 0.524
CC(=O)O[C@@]12CO[C@@H]1C[C@H](O)[C@@]1(C)C(=O)[C@H](O)C3=C(C)[C@@H](OC(=O)[C@H](O)[C@@H](NC(=O)OC(C)(C)C)c4ccccc4)C[C@@](O)([C@@H](OC(=O)c4ccccc4)[C@H]21)C3(C)C [Docetaxel (Taxotere)] | 0.953 | 0.965 | 0.974 | 0.978 | 0.964 | 0.972 | 0.977 | 0.98 | 0.953 | 0.967 | 0.973 | 0.973 | 0.949 | 0.964 | 0.969 | 0.971 | 0.96 | 0.971 | 0.977 | 0.983 | 0.966 | 0.977 | 0.982 | 0.985 | 0.968 | 0.982 | 0.985 | 0.988 | 0.967 | 0.979 | 0.985 | 0.987
Nc1nc2[nH]cc(CCc3ccc(C(=O)N[C@@H](CCC(=O)O)C(=O)O)cc3)c2c(=O)[nH]1 [Pemetrexed] | -0.0147 | -0.0188 | -0.0965 | -0.27 | 0.905 | 0.948 | 0.965 | 0.974 | -0.121 | -0.198 | -0.281 | -0.489 | -0.293 | -0.377 | -0.377 | -0.54 | -0.058 | -0.0226 | 0.000411 | 0.0568 | 0.893 | 0.951 | 0.97 | 0.979 | 0.279 | 0.458 | 0.483 | 0.497 | 0.325 | 0.44 | 0.436 | 0.408
Nc1cccc2c1CN(C1CCC(=O)NC1=O)C2=O (stereo not drawn) [Lenalidomide] | 0.0697 | 0.0182 | -0.0235 | 0.0966 | 0.122 | 0.186 | 0.18 | 0.309 | -0.0108 | -0.0398 | -0.0471 | -0.0439 | -0.101 | -0.141 | -0.183 | -0.226 | 0.069 | 0.101 | 0.148 | 0.257 | 0.215 | 0.263 | 0.303 | 0.434 | 0.534 | 0.564 | 0.587 | 0.589 | 0.428 | 0.481 | 0.499 | 0.508
CN(C)C/C=C/C(=O)Nc1cc2c(Nc3ccc(F)c(Cl)c3)ncnc2cc1O[C@H]1CCOC1 [Afatinib (BIBW2992)] | 0.0755 | 0.0672 | 0.0124 | -0.039 | 0.0101 | 0.0989 | 0.0569 | 0.0902 | 0.0532 | -0.016 | -0.0806 | -0.333 | -0.091 | -0.147 | -0.146 | -0.262 | 0.0397 | 0.0532 | 0.0798 | 0.0941 | -0.123 | 0.0652 | 0.0526 | 0.121 | 0.437 | 0.523 | 0.544 | 0.558 | 0.389 | 0.492 | 0.493 | 0.456
Nc1nc(N)c(N=O)c(OCC2CCCCC2)n1 | -0.102 | -0.0718 | -0.059 | 0.0483 | -0.102 | -0.0762 | -0.0902 | -0.132 | -0.226 | -0.243 | -0.283 | -0.504 | -0.331 | -0.36 | -0.322 | -0.473 | -0.0542 | -0.0355 | -0.000656 | 0.134 | -0.0976 | -0.0168 | 0.00555 | 0.0733 | 0.229 | 0.419 | 0.456 | 0.476 | 0.322 | 0.426 | 0.43 | 0.399
COc1cc2ncnc(Nc3ccc(F)c(Cl)c3)c2cc1OCCCN1CCOCC1 [Gefitinib (Iressa)] | 0.0523 | -0.0185 | -0.0608 | -0.248 | -0.147 | -0.0975 | -0.157 | -0.226 | -0.00639 | -0.111 | -0.168 | -0.438 | -0.234 | -0.33 | -0.334 | -0.479 | -0.0292 | -0.0156 | -0.0275 | 0.0384 | -0.218 | -0.0647 | -0.0381 | 0.0874 | 0.402 | 0.522 | 0.546 | 0.553 | 0.408 | 0.485 | 0.503 | 0.494
CCOc1cc2ncc(C#N)c(Nc3ccc(OCc4ccccn4)c(Cl)c3)c2cc1NC(=O)/C=C/CN(C)C [Neratinib (HKI-272)] | -0.0556 | -0.0442 | -0.0146 | 0.0157 | -0.0267 | -0.00012 | -0.0352 | -0.0269 | -0.145 | -0.144 | -0.165 | -0.233 | -0.0145 | -0.0628 | -0.098 | -0.14 | -0.0172 | -0.00319 | 0.0327 | 0.194 | -0.0673 | 0.003 | 0.00224 | 0.0815 | 0.358 | 0.498 | 0.529 | 0.541 | 0.367 | 0.422 | 0.425 | 0.419
